{"source": "PubChem BioAssay AID485317", "about": "(Broad Institute, 2010)", "note": "Hit rate of the full screen: of about 290,000 compounds, about 11,000 (3.8%) were called active. The sample holds actives, similar compounds and a random draw of the others, so the mix is not that of the screen.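 Rule for the calls: active = mean replicate inhibition above about 79%, with every replicate also reaching it (limit read from the data); inconclusive = only one of the two criteria met; inactive = mean below limit and not every replicate reaching it.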", "data": [{"molecular_target": "FAD-linked sulfhydryl oxidase ALR (Homo sapiens) (UniProt P55789)", "sequence (P55789 whole entry, looked up)": "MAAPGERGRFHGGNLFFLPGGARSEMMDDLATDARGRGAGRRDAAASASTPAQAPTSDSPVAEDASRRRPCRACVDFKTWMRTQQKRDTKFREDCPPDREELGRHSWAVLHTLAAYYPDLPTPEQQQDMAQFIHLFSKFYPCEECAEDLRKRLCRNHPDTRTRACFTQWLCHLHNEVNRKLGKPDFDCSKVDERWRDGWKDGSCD", "test": "ALR-catalysed DTT oxidation blockers – biochemical, H2O2 detection, HRP-luminol luminescence, single point, primary screen (AID 485317)", "conditions": "purified ALR, hits give high values, concentration not given here", "values": [{"smiles": "Cc1cc(-c2nnc(SCC(=O)Nc3ccc(F)cc3)n2N)n[nH]1", "inhibition": "-1.02% (inactive)"}, {"smiles": "O=C1C=C(c2cccc(Br)c2)C[C@@H](c2ccc(F)cc2)C1", "inhibition": "-0.0525% (inactive)"}, {"smiles": "CCN(/N=C/c1ccccc1)c1cc(=O)n(C)c(=O)[nH]1", "inhibition": "-9.29% (inactive)"}, {"smiles": "Cc1nn(CC(=O)NCC2CCCO2)c(=O)c2cc3ccccc3n12", "note": "(centres undefined)", "inhibition": "-2.19% (inactive)"}, {"smiles": "N=c1c2c3c(sc2ncn1N)CCCC3", "inhibition": "-10.4% (inactive)"}, {"smiles": "CC(C)/C=N/NC(=O)c1cc(Br)ccc1O", "inhibition": "44.3% (inactive)"}, {"smiles": "CC1CCN(C(=O)c2cccc(S(=O)(=O)N3CCCc4ccccc43)c2)CC1", "inhibition": "-15.4% (inactive)"}, {"smiles": "CN(C)c1ccc(/C=N/NC(=O)c2ccc(Cn3cc(Br)cn3)o2)cc1", "inhibition": "98.5% (active)"}, {"smiles": "CCCCOc1ccc(CSC(=N)N)cc1[N+](=O)[O-]", "inhibition": "99.9% (active)"}, {"smiles": "COc1ccccc1N(CCOc1ccccc1)S(=O)(=O)c1ccccc1", "inhibition": "-0.946% (inactive)"}, {"smiles": "COc1ccc(C)cc1NC(=O)Nc1ccccc1SC", "inhibition": "-2.74% (inactive)"}, {"smiles": "Cc1csc(NC(=O)CSc2nc(=O)cc(N)n2-c2ccc(F)cc2)n1", "inhibition": "91.6% (active)"}, {"smiles": "CC1(C)CC(=O)C=C(Nc2ccccc2)C1", "inhibition": "3.81% (inactive)"}, {"smiles": "O=C(c1cc(-c2ccco2)nc2ccccc12)N(Cc1nnc(-c2ccc(Cl)cc2)o1)C1CC1", "inhibition": "2.44% (inactive)"}, {"smiles": "O=C(OCC(=O)N1CCCCC1)c1ccc(OC(F)(F)F)cc1", "inhibition": "-5.55% (inactive)"}, {"smiles": "COc1cc(/C=C(\\C#N)C(=O)Nc2ccc3ccccc3c2)c([N+](=O)[O-])cc1OC", "inhibition": "-17.7% (inactive)"}, {"smiles": "Cc1cccc(NS(=O)(=O)c2ccc(C)c(C(=O)NCc3cccnc3)c2)c1", "inhibition": "-5.85% (inactive)"}, {"smiles": "CCCCn1c(-c2cccc(C)c2)nc2cc3[nH]c(=O)c(C(C)C)nc3cc21", "inhibition": "-32.5% (inactive)"}, {"smiles": "CN1C(=O)c2cccc3c(N)ccc(c23)C1=O", "inhibition": "-15.1% (inactive)"}, {"smiles": "CCCc1ccc(OCC(O)CN2CCN(CCO)CC2)cc1", "note": "(centres undefined)", "inhibition": "-1.03% (inactive)"}, {"smiles": "CC(C)n1c(-c2cccs2)nc2ccccc21", "inhibition": "-15.2% (inactive)"}, {"smiles": "Cc1ccc(NC(=O)C(c2ccccc2)N2CCN(C(=O)c3ccco3)CC2)cc1", "note": "(centres undefined)", "inhibition": "-2.06% (inactive)"}, {"smiles": "Cc1ccc(S(=O)(=O)Nc2ccc(F)c(S(=O)(=O)N3CCOCC3)c2)cc1", "inhibition": "-9.01% (inactive)"}, {"smiles": "C[C@@H]1CN([C@H](C)CO)C(=O)c2cc(NC(=O)NC3CCCCC3)ccc2O[C@H]1CN(C)S(C)(=O)=O", "inhibition": "0.076% (inactive)"}, {"smiles": "COc1cc(N/C=C2\\CC(=O)NC(C)=C2C#N)cc(OC)c1OC", "inhibition": "97.1% (active)"}, {"smiles": "CCC(O)C1CCN(Cc2cn(-c3ccc(OC)cc3)nc2-c2cccc(F)c2)CC1", "note": "(centres undefined)", "inhibition": "-36.1% (inactive)"}, {"smiles": "CCOC(=O)c1[nH]c2ccc(OC)cc2c1NC(=O)CCN1CCN(Cc2ccccc2)CC1", "inhibition": "24.1% (inactive)"}, {"smiles": "CC(C)(C)OC(=O)C[C@@H]1C/C=C\\C[C@H](CC(=O)N[C@@H](CO)Cc2ccccc2)C(=O)N[C@H](Cc2ccccc2)COC1=O", "inhibition": "-0.505% (inactive)"}, {"smiles": "Cc1cc(C)cc(NC(=O)CSCc2cnn(-c3ccccc3)c2-n2cccc2)c1", "inhibition": "-4.84% (inactive)"}, {"smiles": "Cc1nc2nc(SCC(=O)c3ccccc3)[nH]c2cc1Br", "inhibition": "-4.01% (inactive)"}, {"smiles": "CCN(C(=O)COC(=O)C1CCN(S(=O)(=O)c2ccc(C)c(C)c2)CC1)C1CCS(=O)(=O)C1", "note": "(centres undefined)", "inhibition": "-10.6% (inactive)"}, {"smiles": "COc1ccccc1N1CCN(CC(=O)Nc2ccnn2C2CCCC2)CC1", "inhibition": "21.7% (inactive)"}, {"smiles": "COc1ccccc1CNC(=O)c1ccc(Cl)c(S(=O)(=O)N2CCCC2)c1", "inhibition": "-3.23% (inactive)"}, {"smiles": "[O-][n+]1ccc(OCc2ccccc2)cc1", "inhibition": "-3.31% (inactive)"}, {"smiles": "O=C(c1ccc2ccccc2n1)N1CCN(c2ccccc2Cl)CC1", "inhibition": "2.19% (inactive)"}, {"smiles": "COc1ccc(N2CCC(N3CCN(C)C(CCO)C3)CC2)cc1", "note": "(centres undefined)", "inhibition": "86.4% (active)"}, {"smiles": "COc1cc(-c2nn3c(-c4cccc(C)c4)nnc3s2)cc(OC)c1OC", "inhibition": "1.6% (inactive)"}, {"smiles": "CS(=O)(=O)c1ccc(C(=O)OCC(=O)NNC(=O)COc2ccc(Cl)cc2)cc1", "inhibition": "-1.94% (inactive)"}, {"smiles": "O=Cc1cn(Cc2ccccc2)nc1-c1cccnc1", "inhibition": "-2.35% (inactive)"}, {"smiles": "COc1ccc2c(c1)cc1n2CCN=C1NN", "inhibition": "97.6% (active)"}, {"smiles": "O=C(Nc1cccc(S(=O)(=O)N2CCOCC2)c1)C12CC3CC(CC(C3)C1)C2", "inhibition": "-1.07% (inactive)"}, {"smiles": "O=C(CCCN=C1NS(=O)(=O)c2ccccc21)OCC(=O)c1ccc(F)c(F)c1", "inhibition": "-7.91% (inactive)"}, {"smiles": "Cc1ccc(N=C2SCCCN2C(=O)c2cccc(N3C(=O)CCC3=O)c2)cc1Cl", "inhibition": "-9.4% (inactive)"}, {"smiles": "Oc1[nH]c2ccc(Br)cc2c1N=Nc1nn[nH]n1", "inhibition": "89.8% (active)"}, {"smiles": "O=C(CN1CCCC1)N1CCN(c2ccccc2)CC1", "inhibition": "23.5% (inactive)"}, {"smiles": "CC(=O)N1CC(=O)N(CC(=O)Nc2ccc(Br)cc2)C1=S", "inhibition": "99.4% (active)"}, {"smiles": "Cc1ccc(S(=O)(=O)NCC(=O)N2CCN(c3ccccn3)CC2)cc1", "inhibition": "3.32% (inactive)"}, {"smiles": "O=C(Nc1ccc(F)c([N+](=O)[O-])c1)C1CCCO1", "note": "(centres undefined)", "inhibition": "-26.1% (inactive)"}, {"smiles": "O=S(=O)(c1cccc(-c2nnc3n2CCCCC3)c1)N1CCOCC1", "inhibition": "-3.91% (inactive)"}, {"smiles": "CC(=O)O[C@H]1CC[C@@]2(C)[C@@H](CC[C@@H]3[C@@H]2CC[C@]2(C)[C@@H](C(C)(C)O)C[C@@H]32)C1", "inhibition": "-2.24% (inactive)"}, {"smiles": "CN1CCC(N(C)S(=O)(=O)c2ccc(NC(=O)c3cccc(C#N)c3)cc2)CC1", "inhibition": "-3.41% (inactive)"}, {"smiles": "CCCN(C(=O)c1nc2nccc(C)n2n1)c1c(N)n(Cc2ccccc2)c(=O)[nH]c1=O", "inhibition": "1.52% (inactive)"}, {"smiles": "CC(C)Oc1ccccc1C(=O)NC(CO)C(=O)O", "note": "(centres undefined)", "inhibition": "2.33% (inactive)"}, {"smiles": "Cc1ccc(NC(=O)C(C)Sc2nnc(C3CC3)n2C2CC2)cc1S(=O)(=O)N1CCOCC1", "note": "(centres undefined)", "inhibition": "96.1% (active)"}, {"smiles": "CC(C)(C)c1ccc(C(=O)NCc2ccco2)cc1", "inhibition": "1.34% (inactive)"}, {"smiles": "O=C(CSc1nc(C2CC2)nc2ccccc12)Nc1ccc2c(c1)OCCO2", "inhibition": "40.9% (inactive)"}, {"smiles": "CC1(C)CC(=O)c2ccc(O)cc2O1", "inhibition": "0.168% (inactive)"}, {"smiles": "O=C(OCc1cc(=O)n2ccsc2n1)C1(c2ccc(Cl)cc2)CC1", "inhibition": "-1.54% (inactive)"}, {"smiles": "O=C(CSC1=Nc2ccccc2C2=NC(c3ccccc3)C(=O)N12)NCC1CCCO1", "note": "(centres undefined)", "inhibition": "-17.3% (inactive)"}, {"smiles": "O=C(NCCSc1ncc(-c2ccccc2)[nH]1)c1ccco1", "inhibition": "4.62% (inactive)"}, {"smiles": "Cc1cccc2c(=O)n3c(nc12)CCCCC3", "inhibition": "-3.58% (inactive)"}, {"smiles": "Cc1ccc(C)c(NC(=O)CN(C)C(=O)COc2ccc3ccccc3c2)c1", "inhibition": "-13.6% (inactive)"}, {"smiles": "Cc1ccc(C(=O)N/C(=C/c2cccs2)C(=O)NCC2CCCO2)cc1", "note": "(centres undefined)", "inhibition": "-0.67% (inactive)"}, {"smiles": "Oc1ccc(-c2nnc(Nc3ccccc3)c3ccccc23)cc1", "inhibition": "98.8% (active)"}, {"smiles": "O=C(Nc1ccc(NC(=O)c2ccccc2F)cc1)c1ccccc1F", "inhibition": "-9.75% (inactive)"}, {"smiles": "COc1cc(OC)cc(-c2c(-c3cccs3)c3cc(-c4ccc(OC)cc4F)ccc3n2C)c1", "inhibition": "-3.91% (inactive)"}, {"smiles": "CCOC(=O)c1c(C)oc2cc(Sc3ccccc3)c(O)c(O)c12", "inhibition": "-12.1% (inactive)"}, {"smiles": "Cc1cc(Nc2ccc(Cl)cc2)nc(N2CCOCC2)n1", "inhibition": "-2.6% (inactive)"}, {"smiles": "Cc1cc(OCC(=O)N(C)c2c(N)n(Cc3ccccc3)c(=O)[nH]c2=O)c(C(C)C)cc1Cl", "inhibition": "-4.09% (inactive)"}, {"smiles": "CC(C)(C)NC(=O)NCc1ccco1", "inhibition": "6.08% (inactive)"}, {"smiles": "COc1ccc(C(CNC(=O)c2ccc(S(=O)(=O)Nc3ccccc3C)cc2)N2CCOCC2)cc1", "note": "(centres undefined)", "inhibition": "1.74% (inactive)"}, {"smiles": "COc1cc2c(-c3ccc4c(c3)OCO4)c(-c3ccsc3)oc(=O)c2cc1OC", "inhibition": "0.568% (inactive)"}, {"smiles": "COc1ccccc1N1CCC(N2CCN(CC(C)(C)C)C(CCO)C2)CC1", "note": "(centres undefined)", "inhibition": "21.8% (inactive)"}, {"smiles": "Nc1ccc(Nc2ccccc2)cc1", "inhibition": "-2.25% (inactive)"}, {"smiles": "COC(=O)c1c(NC(=O)c2cccs2)sc2c1CCCC2", "inhibition": "-1.37% (inactive)"}, {"smiles": "COc1cccc(CNC(=O)CN2C(=O)NC(Cc3ccccc3)(c3ccccc3)C2=O)c1", "note": "(centres undefined)", "inhibition": "-2.85% (inactive)"}, {"smiles": "COc1cc(/C=C/C(=O)OCC(=O)NCCCc2ccccc2)ccc1O", "inhibition": "92.7% (active)"}, {"smiles": "CN(C)S(=O)(=O)c1cccc(NC(=O)COc2ccc3ccccc3c2)c1", "inhibition": "-11.4% (inactive)"}, {"smiles": "CCOc1cc(/C=N/NC(=O)CN2CCCCC2)ccc1O", "inhibition": "98.9% (active)"}, {"smiles": "CCc1ccc(CN(C)C(=O)CCc2nnc(-c3ccc(-c4ccccc4)cc3)o2)nc1", "inhibition": "-6.23% (inactive)"}, {"smiles": "COc1ccc(CCC(=O)c2ccc(OC)cc2)cc1", "inhibition": "-20.1% (inactive)"}, {"smiles": "CCOc1ccc(/C=N/NC(=O)CSc2ccccn2)cc1O", "inhibition": "98.9% (active)"}, {"smiles": "CN1c2ccc(C=O)c3c(C=O)ccc(c23)N(C)C1(C)C", "inhibition": "99.2% (active)"}, {"smiles": "O=C(OCCOCn1cc(Br)c(=O)[nH]c1=O)c1ccccc1", "inhibition": "18.4% (inactive)"}, {"smiles": "CCOC(=O)c1cc(-c2ccccc2C)n(Cc2cc(C)no2)n1", "inhibition": "0.367% (inactive)"}, {"smiles": "CCC1(c2ccccc2)NC(=O)N(CC(=O)c2ccc3c(c2)OCO3)C1=O", "note": "(centres undefined)", "inhibition": "0.023% (inactive)"}, {"smiles": "O=C(NC(CC(=O)N1CCN(c2ccccc2)CC1)c1ccccc1)c1ccccc1Cl", "note": "(centres undefined)", "inhibition": "22.4% (inactive)"}, {"smiles": "COC1=C/C(=C/c2c(N)n3nc(CC(=O)N4CCOCC4)sc3nc2=O)C=CC1=O", "inhibition": "99.1% (active)"}, {"smiles": "C=CCSc1nnc(N2C(=O)C(O)=C(C(=O)c3ccco3)C2c2ccc(F)cc2)s1", "note": "(centres undefined)", "inhibition": "98% (active)"}]}]}
